In the library only some 21% were active in any assay of this set; here they are far more common.
DT40 TDP1 CPT: DT40-hTDP1 cell growth loss with CPT; 420,000 tested, 12% active; chicken DT40 Tdp1-/-;hTDP1 cells + 20 nM CPT, ATP luminescence, 48 h; Potency, µM (doses to about 46.2 µM), for inactives: at the highest dose activity change, negative = growth inhibition, actives largely listed as inhibitors; further: potency means the concentration at half of the fitted maximal effect; on the % scale 0 is the no-effect control and ±100 the full control effect; nearly all actives have a fitted effect of over 55% in size
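Chicken DT40 Tdp1-/- cells complemented with human TDP1, 400 cells/well, exposed to compounds plus 20 nM camptothecin for at least 48 h at 37 C; viability read as ATP content by CellTiter-Glo luminescence.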
TDP1 cell noCPT: qHTS for Inhibitors of human tyrosyl-DNA phosphodiesterase 1 (TDP1): qHTS in cells in absence of CPT; Potency, µM (titrated, usually from 46.2 µM), for inactives: at the top dose activity change, negative = growth inhibition, hits mostly inhibitors; 420,000 tested, 15% active; DT40 Tdp1-/- hTDP1 cells, no CPT, ATP luminescence, 48 h; AID 686978, 2013; further: potency means the concentration at half of the fitted maximal effect; on the % scale 0 is the no-effect control and ±100 the full control effect; nearly all actives have a fitted effect of over 55% in size
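Chicken DT40 Tdp1-/- cells complemented with human TDP1, screened without camptothecin (DMSO vehicle only), 400 cells/well. Compounds pin-transferred, cells incubated at 37 °C for at least 48 hr. Growth read as ATP-dependent luminescence (CellTiter-Glo, 30 min at RT).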
D3 ag: agonists of human D3 dopamine receptor | P35462 | D3R DiscoveRx beta-arrestin cells, luminescence, 90 min | max activation, % | 410,000 tested, 0.58% active | AID 652048; in the data active means max activation above about 30%; further: 0% is about no effect
Target sequence (P35462 whole entry, looked up): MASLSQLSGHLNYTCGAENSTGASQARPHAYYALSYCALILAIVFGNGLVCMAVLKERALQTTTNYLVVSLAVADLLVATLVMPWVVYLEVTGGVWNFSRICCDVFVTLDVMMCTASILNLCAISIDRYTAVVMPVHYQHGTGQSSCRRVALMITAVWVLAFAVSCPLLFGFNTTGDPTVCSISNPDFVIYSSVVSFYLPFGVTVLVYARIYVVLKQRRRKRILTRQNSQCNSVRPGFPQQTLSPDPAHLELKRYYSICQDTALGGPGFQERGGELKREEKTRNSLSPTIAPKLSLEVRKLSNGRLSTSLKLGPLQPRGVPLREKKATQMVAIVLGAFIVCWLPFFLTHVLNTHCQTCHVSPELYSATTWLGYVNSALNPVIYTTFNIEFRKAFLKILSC
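Agonist mode: compounds and dopamine controls were applied to plated cells for 90 min at 37 degrees C after an overnight attachment at 1500 cells/well. Luminescent read-out followed 30 - 60 minutes at room temperature with DiscoveRx detection reagent.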
ClpP mod: qHTS Assay for Activators of ClpP; ATP-dependent Clp protease proteolytic subunit (Bacillus subtilis (strain 168)), P80244; purified B. subtilis ClpP, FRET peptide cleavage, 20 min; Potency, µM (series often up to 57.5 µM), for inactives: at the highest dose activity change, negative = active; 340,000 tested, 1.9% active; AID 651965, 2013; active means well fitted falling curve with a large enough effect; inconclusive means small, poorly fitted or top-dose-only effect; inactive means no such curve, though single readings can be large or run the other way; further: potency means the concentration at half of the fitted maximal effect; the source files actives as falling curves though it sought activators and does not explain the sign; nearly all actives have a fitted effect of over 65% in size
Target sequence (P80244 whole entry, looked up): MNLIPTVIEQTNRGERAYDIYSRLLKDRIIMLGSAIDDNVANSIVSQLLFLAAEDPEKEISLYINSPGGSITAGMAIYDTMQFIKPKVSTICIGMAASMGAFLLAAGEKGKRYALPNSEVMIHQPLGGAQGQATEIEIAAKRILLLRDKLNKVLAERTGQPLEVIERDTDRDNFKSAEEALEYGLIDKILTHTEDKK
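Purified B. subtilis ClpP, 10 microg/mL final in Tris/HCl pH8 with KCl, BSA, glycerol and Tween-20, cleaved an Abz/nitrotyrosine-quenched decapeptide. Fluorescence (ex 320, em 430) was read at 0 and 20 min at room temperature. Delta was normalized to 5.8 microM ADEP and DMSO/no-enzyme controls.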
IL1B secr inh: blocks inflammasome-driven IL-1 beta release. THP-1 LPS/ATP IL-1B secretion, AlphaLISA, 16 h; active compounds read low. activity change, % at 57.5 µM. 360,000 tested, 4.7% active; in the data active means activity change below about -50%; inconclusive means mostly about -30% to -49%; further: on the % scale 0 is the no-effect control and ±100 the full control effect
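Secreted IL-1B measured by AlphaLISA bead assay after 16 h compound exposure of THP-1 cells; compounds (final up to 57.5 uM) added 1 h before LPS (250 ng/mL) and ATP (1.25 mM) stimulation; lower signal means less secretion.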
D3 antag: antagonists of human D3 dopamine receptor; P35462; max response, negative = inhibition, %; 360,000 tested, 2.5% active; D3R cells, DiscoveRx beta-arrestin luminescence, antagonist mode; active compounds read low; in the data active means max response below about -50%; inconclusive means no clear call, values can overlap the other calls; further: on the % scale 0 is the no-effect control and ±100 the full control effect
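Cells expressing the human receptor were seeded at 1500 cells/well, incubated overnight at 37 degrees C in 5% CO2, then exposed to library compounds with dopamine controls for 90 minutes at 37 degrees C before luminescent detection.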
Starred values were filed as active, the others as inactive; ? = inconclusive; nt = not tested or not shown; [ ] = another dose, or the depositor's remark. Unless noted, the call rests on the fitted dose curve; in most records, active means well fitted inhibition curve with a large enough effect; inconclusive means small, poorly fitted or top-dose-only effect; inactive means flat fitted curve, though single readings scatter.

SMILES	DT40 TDP1 CPT	TDP1 cell noCPT	D3 ag	ClpP mod	IL1B secr inh	D3 antag
CC(C)(C)NC(=O)C(c1c[nH]c2ccccc12)N(C(=O)Cn1nnc(-c2ccc(F)cc2)n1)c1cccc(O)c1 (centres undefined)	?	20.6µM*	-6.6	1.0%	?	-5.6
Cc1ccc(C)c(OC(=O)c2cccnc2Cl)c1C	-0.2%	-10.2%	-1.2	nt	-9.8	-10.4
O=C(c1cc(-c2cccs2)nc2ccccc12)N1CCN(c2ccccc2O)CC1	?	?	22.4	nt	-66.7*	87.7
CCOC(=O)c1cnc2c(ccc3ccccc32)c1Cl	2.8%	-4.0%	-1.7	nt	-12.1	6.9
Cc1noc(C)c1C(=O)N1CCC2(CC1)CN(C(=O)Nc1cccc(F)c1)C2	-7.1%	-0.5%	nt	nt	nt	nt
COc1ccc(C2SCC(=O)N2Cc2ccccc2)cc1 (centres undefined)	?	?	3.8	1.3%	8.8	16.4
Cc1cccc(N2CCN(CC(=O)NCC3CCCCC3)CC2)c1C	?	?	-5.9	-1.8%	-24.3	-63.0*
O=S(=O)(c1ccccc1)N1CCC2(CC1)CN(c1ccccc1)C2	-1.8%	?	nt	nt	nt	nt
O=C(Nc1ccccc1)c1c(F)c(F)c(F)c(F)c1F	-3.2%	-7.5%	5.0	0.1%	-4.0	3.3
CCC1CN(C(=O)N2CCC(C(=O)NCCc3ccc(OC)cc3OC)CC2)c2cc(C)ccc2O1 (centres undefined)	20.6µM*	16.4µM*	-0.8	-1.9%	nt	nt
COc1ccc(NC(=O)c2c(NCc3ccc(C)o3)sc3c2CCC(C)C3)cc1 (centres undefined)	23.1µM*	9.2µM*	-5.9	-2.5%	nt	nt
COc1ccccc1CNC(=O)C(=O)NCCC1CCCCN1S(=O)(=O)c1cccs1 (centres undefined)	?	?	-3.0	6.6%	?	-12.3
CCc1ccccc1NC(=O)c1cccc(NC(=O)/C=C/c2ccco2)c1	18.4µM*	20.6µM*	7.1	-0.2%	-14.7	9.9
Cc1cccc(-n2c(SCC(=O)N3CC(=O)Nc4ccccc43)nc3ccccc3c2=O)c1	?	23.1µM*	-4.2	-0.2%	?	8.6
COc1ccc(NC(=O)Cn2c(=O)n(Cc3nc(-c4ccccc4)no3)c(=O)c3cc4c(cc32)OCO4)c(OC)c1	-20.3%	-5.3%	-7.1	-12.6%	nt	nt
CCCCOc1ccc(OCCNC(=O)c2ccco2)cc1	?	16.4µM*	3.1	nt	8.2	5.4
CCOC(=O)c1sc2ncnc(NCC(c3cccs3)N(C)C)c2c1C (centres undefined)	29.1µM*	?	1.4	?	2.8	33.4
Cc1ccc(C2(C)NC(=O)N(CC(=O)N(Cc3ccccc3)C(C)(C)C)C2=O)cc1 (centres undefined)	?	?	28.1	nt	?	19.1
O=C(NCCCn1ccnc1)C(=O)Nc1ccccc1	16.4µM*	?	-4.0	nt	13.3	-16.9
O=C(Nc1cc(Cl)cc(Cl)c1)c1cc(S(=O)(=O)NC2CCCC2)ccc1F	?	20.6µM*	-11.9	-2.3%	nt	nt
O=C(O)c1cc2nc(-c3cccs3)cc(C(F)(F)F)n2n1	-24.1%	-5.9%	-10.0	nt	14.9	-20.1
Cc1csc(NC(=O)c2cccc(S(=O)(=O)N3CCN(C)CC3)c2)n1	?	?	-0.3	nt	35.5	2.2
COc1cccc(NC(=O)c2cccc(OC)c2OC)c1	-5.5%	-22.2%	0.0	0.0%	-7.9	117.4
O=C(COc1ccccc1Cl)Nc1cnn(Cc2ccccc2)c1	-10.1%	?	4.3	2.2%	-12.7	8.0
CCn1ccc2c(OCC(=O)NCc3ccccc3)cccc2c1=O	-7.6%	?	0.4	-19.2%	nt	nt
SMILES	DT40 TDP1 CPT	TDP1 cell noCPT	D3 ag	ClpP mod	IL1B secr inh	D3 antag
CCc1ccccc1NC(=O)CSc1ncc(S(=O)(=O)c2ccc(C(C)C)cc2)c(N)n1	?	?	5.7	-6.0%	nt	nt
Cc1ccc(S(=O)(=O)c2nc(-c3ccc(Cl)cc3)oc2N2CCCCCC2)cc1	?	?	7.8	-1.2%	nt	nt
O=C(Nc1ccc(-c2cc(C(F)(F)F)nn2-c2ccccc2)cc1)c1cccc(F)c1	?	5.17µM*	22.7	?	nt	nt
Cn1c(CNC(=O)c2ccc(F)cc2)nc2ccccc21	?	-27.9%	-2.9	-11.3%	27.0	13.9
COc1ccc(OC)c(CNc2ncc(-c3cccc([N+](=O)[O-])c3)n2C)c1	16.4µM*	?	-11.8	1.3%	?	-3.7
CCCCn1c(-c2ccco2)nc2ccccc2c1=O	?	16.4µM*	0.1	?	9.5	-0.7
Nc1[nH]c(=S)[nH]c(=O)c1N	2.8%	7.7%	nt	-4.7%	nt	nt
Cc1cc(C)c2c(n1)nn1c(C)c(CCC(=O)Nc3ccc(C)c(Cl)c3)c(C)nc21	-14.4%	?	-7.6	-22.9%	nt	nt
CN(C)C1=NCCN1CC1CCCCCC1	-22.2%	?	-6.6	-0.8%	-1.1	-15.3
CC(C)(C)OC(=O)NCc1ccc(NC(=O)c2nc[nH]c2C(=O)NCCNC(=O)c2[nH]cnc2C(=O)Nc2ccc(CNC(=O)OC(C)(C)C)cc2)cc1	14.6µM*	18.4µM*	42.1*	121.0%	60.5	75.8
CN(C(=O)c1ccc(NC(=O)C2CCN(C(=O)OC(C)(C)C)CC2)cc1)C1CCC1	18.4µM*	18.4µM*	14.8	0.0%	-1.9	17.3
CC(C)(C)OC(=O)C[C@H]1C/C=C\C[C@@H](CC(=O)N(CCO)Cc2ccccc2)C(=O)NC[C@H](c2ccccc2)OC1=O	20.6µM*	14.6µM*	-1.0	1.2%	-0.5	1.4
Cc1cc2c3c([nH]c2cc1S(=O)(=O)N1CCC2(CC1)OCCO2)CC(C)(C)CC3=O	?	-58.3%	2.0	-10.7%	12.3	-5.4
O=C(N1CCN(Cc2ccccc2)CC1)C(Cl)(Cl)Cl	7.9%	-11.1%	-2.1	12.6µM*	-3.1	-13.7
COc1ccccc1C1CN(CC(=O)NCC2OCCc3ccccc32)Cc2ccccc2O1 (centres undefined)	2.8%[9.04 µM]	-15.1%	nt	nt	nt	nt
O=C(NCCc1ccccc1)c1ccc2c(c1)N(Cc1ccc(F)cc1)C(=O)CS2	?	16.4µM*	-7.3	-1.0%	nt	nt

Compound activity as filed in PubChem.
